# Source: PubChem BioAssay
# PREPL inhibitor: PREPL enzyme inhibitors, primary screen, biochemical, fluorescence polarization. Prolyl endopeptidase-like (Homo sapiens), Q4J6C6. actives 0.68% (n = 320,000). recombinant PREPL, fluorescence polarization activity-based probe. inhibition, % at 5.96 µM; in the data active = inhibition above about 43%;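 note: 0% = enzyme with DMSO and 100% = wells lacking enzyme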
# MEKK2 WT-MEK5: modulators of MEK5 binding to wildtype MEKK2, primary screen, biochemical, multiplex bead flow cytometry, Alexa488-MEK5; Alexa488-MEK5 binding to MEKK2 WT; actives lie on both sides; Mitogen-activated protein kinase kinase kinase 2 (Homo sapiens), Q9Y2U5; AID 1531, 2009; binding response (% of control), % at 10 µM; actives 1.1% (n = 290,000); in the data active = binding response below about 67% or above about 130%
# UBC13 inh: UBC13 polyubiquitin chain formation inhibitors, primary screen, biochemical, TR-FRET, uHTS; AID 485273, 2010; inhibition, % at 20 µM; actives 0.47% (n = 330,000); in the data active = inhibition above about 45%, passing the limit was not always enough
# Target sequence (P61088 whole entry, looked up): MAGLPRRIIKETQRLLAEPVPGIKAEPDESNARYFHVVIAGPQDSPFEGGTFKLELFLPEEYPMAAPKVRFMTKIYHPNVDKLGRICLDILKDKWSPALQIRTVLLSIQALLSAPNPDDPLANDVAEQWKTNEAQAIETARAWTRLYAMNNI
# MEKK2 mut-MEK5: MEK5 binding signal on mutant MEKK2 PB1, primary screen, biochemical, multiplex bead flow cytometry, Alexa488-MEK5 | Alexa488-MEK5 binding to MEKK2 mutant | percent response, % at 10 µM | actives 0.35% (n = 290,000) | AID 1530, 2009; in the data active = percent response above about 24%, passing the limit was not always enough
# ATG4B inhibitor: ATG4B protease inhibitors, primary screen, biochemical, fluorescence, uHTS | ATG4B cleavage of LC3-PLA2, NBD-HPC fluorescence, 1 h | actives 0.51% (n = 340,000) | inhibition, % at 8.33 µM | Cysteine protease ATG4B (Homo sapiens), Q9Y4P1; in the data active = inhibition above about 40%
# Target sequence (Q9Y4P1 whole entry, looked up): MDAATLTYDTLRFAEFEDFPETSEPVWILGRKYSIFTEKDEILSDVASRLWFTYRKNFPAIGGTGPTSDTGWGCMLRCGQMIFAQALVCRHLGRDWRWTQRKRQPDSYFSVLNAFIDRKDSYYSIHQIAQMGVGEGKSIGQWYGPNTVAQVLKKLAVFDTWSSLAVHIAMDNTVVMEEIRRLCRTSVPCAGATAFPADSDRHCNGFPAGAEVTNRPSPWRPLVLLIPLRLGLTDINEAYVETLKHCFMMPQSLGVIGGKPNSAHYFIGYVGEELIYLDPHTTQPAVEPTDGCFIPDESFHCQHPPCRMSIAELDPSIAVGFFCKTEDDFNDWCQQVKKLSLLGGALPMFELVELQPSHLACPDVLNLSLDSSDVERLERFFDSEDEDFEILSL
# MEKK3 PB1 HTS: modulators of MEKK3-MEK5 PB1 binding, primary screen, biochemical, wildtype MEKK3, multiplex bead flow cytometry, Alexa488-MEK5; Mitogen-activated protein kinase kinase kinase 3 (Homo sapiens), Q99759; bead-based flow cytometry, Alexa488-MEK5 binding to MEKK3; actives lie on both sides; 0 = blocked by unlabeled MEK5, 100 = vehicle; binding response (% of control), % at 10 µM; actives 1.4% (n = 290,000);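 active = binding response more than 3 SD above or below the average of its plate-row segment, actives on both sides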;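 note: Alexa488 bead fluorescence after subtracting the streptavidin-only scavenger bead signal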
# MEKK2wt confirm: modulators of MEK5 binding to wildtype MEKK2, confirmation, biochemical, single concentration, multiplex bead flow cytometry | actives 2.4% (n = 5,900) | Alexa488-MEK5 binding to MEKK2 WT; actives lie on both sides | binding response (% of control), % at 10 µM | shares compounds with MEKK3 PB1 HTS; in the data active = binding response below about 16% or above about 210%; inactive = in between
# MEKK2mut confirm: mutant MEKK2 PB1-MEK5 binding signal retest – biochemical, single concentration, multiplex bead flow cytometry, confirmation; percent response, % at 10 µM; actives 2% (n = 5,900); Alexa488-MEK5 binding to MEKK2 mutant; AID 1893, 2009; shares compounds with MEKK3 PB1 HTS; in the data active = percent response mostly above about 71%, no sharp cut-off; inactive = mostly below about 38%;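 note: higher means compound restores mutant binding toward wildtype level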
# MEKK3-MEK5 inh: MEKK3 wild-type PB1 binding to MEK5, inhibitors, confirmation, biochemical, bead multiplex flow cytometry, single concentration, wildtype; shares compounds with MEKK3 PB1 HTS; Alexa488-MEK5 binding to MEKK3; stronger effect = lower value; binding response (% of control), % at 10 µM; actives 1.8% (n = 5,900); AID 1894, 2009;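 active = binding response below 72% of control, or above a set upper limit, though filed actives all read lower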;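 note: 100% = DMSO only wells and 0% = binding blocked by excess unlabeled MEK5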
# * hit, by the source's call; nt = not tested or not shown; [ ] = another dose, or the depositor's remark. Compounds with a hit are over-represented: about 3.1% of the library has one in this group of screens.
SMILES,PREPL inhibitor,MEKK2 WT-MEK5,UBC13 inh,MEKK2 mut-MEK5,ATG4B inhibitor,MEKK3 PB1 HTS,MEKK2wt confirm,MEKK2mut confirm,MEKK3-MEK5 inh
CCCCN(CC)C(=O)Cc1ccc(Br)cc1,-2.8,105.0,-12.7,0.0,8.8,128.0*,95.0,5.0,104.0
CCC(C(=O)Nc1ccc(C(=O)Nc2ccccc2C(=O)O)cc1)c1ccccc1 (stereo not given),nt,102.0,-3.3,1.0,4.1,102.0,nt,nt,nt
Cc1ccccc1N(CC(=O)NC1CCCC1)C(=O)C1(C)CC(=O)N=C2C=CC=CN21 (stereo not given),4.9,68.0,13.3,-4.0,-0.4,46.0*[inhibitor],100.0,-4.0,100.0
CCN(CC)CC(=O)N1c2ccccc2Sc2ccccc21,-10.7,103.0,1.5,3.0,-3.0,103.0,nt,nt,nt
O=C(NC1CCCCC1)C(c1ccc(Cl)cc1)N1CCC2(CC1)OCCO2 (stereo not given),3.7,2.0*[inhibitor],4.3,-16.0,-3.5,2.0*[inhibitor],109.0,5.0,107.0
O=C(CCSCc1cccc(Cl)c1)NC1CCCC1,2.9,102.0,-2.3,0.0,17.0,122.0,nt,nt,nt
Cc1cccc(C(=O)OC(C)CN2C(C)CCCC2C)c1 (stereo not given),-8.2,99.0,-7.2,0.0,1.5,97.0,nt,nt,nt
Nc1nnc(CSCc2ccc(Cl)cc2Cl)s1,4.4,106.0,-0.2,1.0,1.0,130.0*,100.0,1.0,98.0
Nc1nc(Cl)cc(Sc2ccc3ccccc3c2)n1,-17.8,119.0,0.2,26.0*,-8.4,115.0,111.0,4.0,106.0
CCOc1ccc(C2N(c3cc(C)on3)C(=O)C3CCCN32)cc1OC (stereo not given),7.2,-2.0*[inhibitor],7.3,-17.0,-9.0,-1.0*[inhibitor],108.0,6.0,104.0
O=C(NCC(O)c1ccccc1)c1ccc(Cl)c(S(=O)(=O)N2CCCCC2)c1 (stereo not given),-2.3,105.0,5.2,3.0,-3.6,100.0,nt,nt,nt
CC(C)NC(=O)C1CC=CCC1C(=O)O (stereo not given),-4.2,107.0,4.1,0.0,3.1,134.0*,101.0,9.0,103.0
COc1ccc(CCNC(=O)CCCCCN2C(=O)c3ccccc3C2=O)cc1,-4.3,110.0,29.4,3.0,-4.1,105.0,nt,nt,nt
Cc1c(/C=N\NC(=O)C2COc3ccccc3O2)c2ccccc2n1C (stereo not given),21.2,26.0*[inhibitor],nt,15.0,-25.8,96.0,101.0,9.0,102.0
CC(NC(=O)c1ccccc1)C(=O)OCn1nnc2ccccc2c1=O (stereo not given),-3.6,nt,7.4,nt,-24.4,nt,nt,nt,nt
CCOC(=O)Oc1ccc2c(=O)c(Oc3cc(C)cc(C)c3)coc2c1,37.5,97.0,-9.5,3.0,11.9,103.0,nt,nt,nt
CCNC(=O)N1CCC(n2nccc2NC(=O)CCCc2ccccc2)CC1,2.3,94.0,2.1,-7.0,0.5,97.0,nt,nt,nt
Cc1ccccc1OCCNc1cc(N2CCNCC2)ccc1[N+](=O)[O-],7.9,162.0*,-3.1,35.0,nt,110.0,167.0,34.0,104.0
O=C(O)c1c2c(nc3ccc(S(=O)(=O)N4CCC(C(=O)NC5CCCCCC5)CC4)cc13)CCCC2,5.1,98.0,-15.5,-3.0,-9.9,99.0,nt,nt,nt
CCc1ccccc1NC(=O)C1CCN(C(=O)N2CCOc3ccccc32)CC1,-2.5,104.0,-3.4,5.0,-4.1,102.0,nt,nt,nt
O=C(O)CSc1nc(SCc2ccccc2Cl)nc2c1CCCC2,-3.9,125.0,2.2,10.0,0.2,122.0*,103.0,0.0,103.0
Nc1nc(N)c2[nH]c(=S)[nH]c2n1,nt,nt,nt,nt,2.6,nt,nt,nt,nt
O=c1c(S(=O)(=O)c2ccc(Cl)cc2)cn(Cc2cccc(F)c2)c2ccc(F)cc12,5.3,100.0,-3.7,0.0,-9.1,120.0,nt,nt,nt
COc1cc(NC(=O)COC(=O)c2ccc(C)c(S(=O)(=O)N3CCCCC3)c2)c(C)cc1[N+](=O)[O-],-0.7,108.0,-2.4,0.0,-13.3,146.0*,105.0,1.0,102.0
O=C(O)c1ccc(/C=N/Nc2ccc(S(=O)(=O)N3CCCC3)cc2[N+](=O)[O-])cc1,12.5,96.0,-65.5,0.0,-8.9,98.0,nt,nt,nt
SMILES,PREPL inhibitor,MEKK2 WT-MEK5,UBC13 inh,MEKK2 mut-MEK5,ATG4B inhibitor,MEKK3 PB1 HTS,MEKK2wt confirm,MEKK2mut confirm,MEKK3-MEK5 inh
CNC(=O)CCC(=O)Nc1ccc(C)cc1,1.2,98.0,1.9,-3.0,0.4,97.0,nt,nt,nt
O=C(CCNS(=O)(=O)c1ccccc1)NNC(=O)c1cccc(Cl)c1,13.6,nt,-1.7,nt,6.2,nt,nt,nt,nt
CC(=O)N1N=C(c2ccco2)CC1c1ccc(C)cc1 (stereo not given),-3.5,110.0,-9.5,1.0,5.0,135.0*,103.0,1.0,105.0
O=C(Cc1c[nH]c2ccccc12)Nc1ccccc1N1CCOCC1,3.4,97.0,3.5,-3.0,-10.2,97.0,nt,nt,nt
Cc1ccc(-c2csc(NC(=O)C[n+]3cc(-c4ccccc4)n4c3CCC4)n2)cc1,-7.9,167.0*,44.6,36.0,2.7,96.0,159.0,29.0,106.0
CCOC(=O)c1c(CN2CCN(Cc3ccccc3)CC2)n(C)c2cc(Br)c(OC)cc12,-1.7,135.0*,12.3,7.0,-4.3,105.0,173.0,38.0,108.0
CCC(C)(C)NC(=O)C(c1ccncc1)N(C(=O)Cn1nnc2ccccc21)c1cc2c(cc1C(C)=O)OCO2 (stereo not given),17.7,96.0,-3.9,-3.0,-4.9,97.0,nt,nt,nt
COc1ccc2sc(-c3ccc(N(C)C)cc3)c(C#CC(C)(C)O)c2c1,12.8,nt,17.5,nt,-9.6,nt,nt,nt,nt
CN(NC(=O)c1ccccc1F)c1ccc([N+](=O)[O-])cn1,-1.3,93.0,-6.0,-2.0,-7.5,97.0,nt,nt,nt
CN1CCN(c2ccccc2NC(=O)c2ccc(-c3cccc([N+](=O)[O-])c3)o2)CC1,37.9,109.0,nt,0.0,-1.7,108.0,nt,nt,nt
COc1ccc(COc2cc(-c3cccc(OC)c3)nc3ccc(NC(=O)c4ccc(C)cc4)cc23)cc1,-11.9,1.0*[inhibitor],-5.9,-1.0,-6.8,1.0*[inhibitor],96.0,-2.0,105.0
